Data taken from PubChem BioAssay (EPA / NIEHS).
Inconclusive results are not listed. Active and inactive are the calls of the source. Rule for the calls, unless noted: active = hit-call score of the fitted dose curve at least 0.9, where 1 is the maximum; inconclusive = response in the unintended direction; inactive = score below 0.9.

What was measured:
[1] = read-out: xenobiotic metabolism (CYP1A2), CYP1A2 (gene 1544); experiment: CLD_CYP1A2_24hr: CellzDirect (CLD) Gene Expression Assay for xenobiotic metabolism (CYP1A2) at 24 hours (AID 2283683)
Procedure, shortened: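 CYP1A2 mRNA induction measured by quantitative nuclease protection (chemiluminescent) in human primary hepatocytes 24 h after multi-concentration chemical dosing with daily fresh solutions. DMSO (0.2%) baseline; positive-direction fitting; morphology-based cytotoxicity noted.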

[2] = read-out: Cytochrome P450 3A4 (Homo sapiens) (UniProt P08684); experiment: CLD_CYP3A4_24hr: CellzDirect (CLD) Gene Expression Assay for xenobiotic metabolism (CYP3A4) at 24 hours (AID 2283689)
Procedure, shortened: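 CYP3A4 mRNA induction read by quantitative nuclease protection (chemiluminescence) 24 hr after dosing. Cultured human hepatocytes (two donor preparations) treated daily, vehicle 0.2% DMSO; phase-contrast morphology annotates cytotoxicity.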

[3] = read-out: ABC Transporter (ABCB1), ABCB1 (gene 5243); experiment: CLD_ABCB1_48hr: CellzDirect (CLD) Gene Expression Assay for ABC Transporter (ABCB1) at 48 hours (AID 2283695);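 for AC50: potency for induction meaning increase of mRNA over DMSO vehicle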
Procedure, shortened: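 ABCB1 mRNA was measured by quantitative nuclease protection assay (chemiluminescence) 48 h after dosing. Human hepatocyte cultures from two separate donors received fresh dosing solutions daily for two days, with 0.2% DMSO as vehicle. Positive-direction fit against DMSO.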

[4] = read-out: Cytochrome P450 2B6 (Homo sapiens) (UniProt P20813); experiment: CLD_CYP2B6_48hr: CellzDirect (CLD) Gene Expression Assay for xenobiotic metabolism (CYP2B6) at 48 hours (AID 2283699);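 note: actives raise transcript level above DMSO so potency reflects induction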
Procedure, shortened: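 CYP2B6 transcript induction, read by quantitative nuclease protection (S1 digestion, chemiluminescent detection) 48 h after dosing, is fitted upward against 0.2% DMSO. Cultured human liver primary cells, two donor preparations, received fresh chemical daily over multiple concentrations.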

[5] = read-out: xenobiotic metabolism (CYP1A1), CYP1A1 (gene 1543); experiment: CLD_CYP1A1_48hr: CellzDirect (CLD) Gene Expression Assay for xenobiotic metabolism (CYP1A1) at 48 hours (AID 2283705)
Procedure, shortened: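 CYP1A1 transcript measured by quantitative nuclease protection (chemiluminescent) 48 h after two daily treatments of human hepatocyte cultures, versus 0.2% DMSO. Morphology-based cytotoxicity flags accompany data; two donor preparations used.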

[6] = read-out: Glyceraldehyde-3-phosphate dehydrogenase (Homo sapiens) (UniProt P04406); experiment: CLD_GAPDH_48hr: CellzDirect (CLD) Gene Expression Assay for Baseline Control (Glyceraldehyde 3-phosphate dehydrogenase) at 48 hours (AID 2283706);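 note: active means higher GAPDH mRNA than DMSO vehicle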
Procedure, shortened: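 GAPDH baseline-control readout: qNPA chemiluminescent mRNA quantitation in human liver primary cells 48 h after daily dosing on two consecutive days, vehicle 0.2% DMSO; gain of signal fitted against DMSO, cytotoxicity flagged by phase-contrast morphology.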

[7] = STM_H9_CystineISnorm_perc: Stemina devTOX quickPredict H9 human embryonic stem cell (hESC)-based Assay for Cystine (CYSS) Metabolite Biomarker, Normalized (AID 2283713; active = hit-call score of the fitted dose curve at least 0.9, where 1 is the maximum; inactive = score below 0.9)
Procedure, shortened: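 Normalized cystine level in conditioned medium from the final 24h of a 72h treatment of pluripotent H9 cells (daily media and compound renewal). Quantified by UPLC-HRMS with C13-labeled internal standard; scaled to median of 0.1% DMSO vehicle wells.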

[8] = STM_H9_OrnCyssISnorm_ratio: Stemina devTOX quickPredict H9 human embryonic stem cell (hESC)-based Assay for Ornithine (ORN):Cystine (CYSS) Ratio (AID 2283714)
Procedure, shortened: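 UPLC-HRMS of spent media: ORN/CYSS ratio of internal-standard-normalized percentages, DMSO (0.1%) baseline. Pluripotent H9 hESCs, 72h exposure, daily re-dosing with fresh media; last 24h media collected.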

[9] = CEETOX_H295R_MTT_cell_viability: Viability Assessment in the CeeTox HT-H295R MTT Assay (AID 2283718; active = hit-call score of the fitted dose curve at least 0.9, where 1 is the maximum; inactive = score below 0.9;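 for AC50: curve fitted both ways so AC50 may mark viability loss or gain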)
Procedure, shortened: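 Human H295R adrenal cells, prestimulated 48 h with 10 uM forskolin, were exposed 48 h to chemicals in 0.1% DMSO. Viability was measured in the same wells by MTT (0.5 mg/ml, 4 h, 37 C), absorbance 570/650 nm, as percent of controls.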

[10] = read-out: glucuronosyltransferase (UGT1A1), UGT1A1 (gene 54658); experiment: CLD_UGT1A1_24hr: CellzDirect (CLD) Gene Expression Assay for glucuronosyltransferase (UGT1A1) at 24 hours (AID 2283696)
Procedure, shortened: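 UGT1A1 transcript induction was measured by quantitative nuclease protection assay (chemiluminescence) in human hepatocyte cultures 24 h after daily fresh dosing, with 0.2% DMSO as vehicle and baseline.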

[11] = read-out: ABC Transporter (ABCB11), ABCB11 (gene 8647); experiment: CLD_ABCB11_48hr: CellzDirect (CLD) Gene Expression Assay for ABC Transporter (ABCB11) at 48 hours (AID 2283697)
Procedure, shortened: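 Induction of ABCB11 mRNA relative to 0.2% DMSO, measured at 48 h by qNPA chemiluminescence. Cultured human hepatocytes (two donors) received fresh dosing solutions at several concentrations on two consecutive days.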

[12] = read-out: Cytochrome P450 2C9 (Homo sapiens) (UniProt P11712); experiment: CLD_CYP2C9_48hr: CellzDirect (CLD) Gene Expression Assay for xenobiotic metabolism (CYP2C9) at 48 hours (AID 2283701; active = hit-call score of the fitted dose curve at least 0.9, where 1 is the maximum; inactive = score below 0.9)
Procedure, shortened: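 mRNA level measured by quantitative nuclease protection (S1 digestion, chemiluminescent detection) in lysates of human primary hepatocytes exposed 48 h with daily re-dosing. Induction fitted positively versus 0.2% DMSO; morphology-based cytotoxicity flagged yes/no.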

[13] = read-out: xenobiotic metabolism (CYP1A2), CYP1A2 (gene 1544); experiment: CLD_CYP1A2_48hr: CellzDirect (CLD) Gene Expression Assay for xenobiotic metabolism (CYP1A2) at 48 hours (AID 2283703)
Procedure, shortened: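 Cytotoxicity was flagged yes/no from morphology, while CYP1A2 transcript induction was detected by qNPA chemiluminescence after a 48-hour exposure. Human primary hepatocyte cultures from separate donors received fresh dosing solutions daily over two days, with 0.2% DMSO as vehicle and baseline.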

[14] = read-out: glucuronosyltransferase (UGT1A1), UGT1A1 (gene 54658); experiment: CLD_UGT1A1_48hr: CellzDirect (CLD) Gene Expression Assay for glucuronosyltransferase (UGT1A1) at 48 hours (AID 2283709);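 note: actives increase expression relative to DMSO so potency refers to induction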
Procedure, shortened: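 Quantitative nuclease protection assay (chemiluminescent) for UGT1A1 mRNA at 48 h in human hepatocyte cultures from two donors, redosed daily with fresh solutions. Induction fitted relative to 0.2% DMSO; phase-contrast morphology annotated cytotoxicity.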

[15] = read-out: HMG-CoA synthase (HMGCS2), HMGCS2 (gene 3158); experiment: CLD_HMGCS2_48hr: CellzDirect (CLD) Gene Expression Assay for HMG-CoA synthase (HMGCS2) at 48 hours (AID 2283711)
Procedure, shortened: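 mRNA induction read by qNPA chemiluminescence, 48 h after dosing. Cultured primary human liver cells (two donor preparations) received fresh compound daily over two days against 0.2% DMSO vehicle; morphology-based cytotoxicity noted alongside.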

[16] = read-out: Cytochrome P450 2C9 (Homo sapiens) (UniProt P11712); experiment: CLD_CYP2C9_24hr: CellzDirect (CLD) Gene Expression Assay for xenobiotic metabolism (CYP2C9) at 24 hours (AID 2283688)
Procedure, shortened: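 Induction of CYP2C9 mRNA was quantified by quantitative nuclease protection assay (chemiluminescence), gain of signal versus 0.2% DMSO vehicle, 24 h after dosing. Human primary hepatocytes (two donors) received fresh chemical daily at multiple concentrations; morphology-based cytotoxicity flagged yes/no.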

[17] = read-out: alkyl and aryl transferase (GSTA2), GSTA2 (gene 2939); experiment: CLD_GSTA2_24hr: CellzDirect (CLD) Gene Expression Assay for alkyl and aryl transferase (GSTA2) at 24 hours (AID 2283693)
Procedure, shortened: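 GSTA2 transcript levels were quantified by quantitative nuclease protection assay in primary human hepatocytes 24 h after daily dosing with fresh solutions at multiple concentrations; 0.2% DMSO vehicle as baseline, cytotoxicity flagged morphologically.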

[18] = read-out: alkyl and aryl transferase (GSTA2), GSTA2 (gene 2939); experiment: CLD_GSTA2_48hr: CellzDirect (CLD) Gene Expression Assay for alkyl and aryl transferase (GSTA2) at 48 hours (AID 2283708);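 note: active means mRNA induction above DMSO vehicle baseline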
Procedure, shortened: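 GSTA2 mRNA quantified by qNPA chemiluminescence in human primary hepatocyte lysates after 48 h of daily fresh chemical dosing. Increases fitted against 0.2% DMSO vehicle baseline; cytotoxicity from morphology annotated yes/no.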

Measured: AC50

Chain of Cytochrome P450 3A4 (Homo sapiens) (P08684 whole entry, looked up): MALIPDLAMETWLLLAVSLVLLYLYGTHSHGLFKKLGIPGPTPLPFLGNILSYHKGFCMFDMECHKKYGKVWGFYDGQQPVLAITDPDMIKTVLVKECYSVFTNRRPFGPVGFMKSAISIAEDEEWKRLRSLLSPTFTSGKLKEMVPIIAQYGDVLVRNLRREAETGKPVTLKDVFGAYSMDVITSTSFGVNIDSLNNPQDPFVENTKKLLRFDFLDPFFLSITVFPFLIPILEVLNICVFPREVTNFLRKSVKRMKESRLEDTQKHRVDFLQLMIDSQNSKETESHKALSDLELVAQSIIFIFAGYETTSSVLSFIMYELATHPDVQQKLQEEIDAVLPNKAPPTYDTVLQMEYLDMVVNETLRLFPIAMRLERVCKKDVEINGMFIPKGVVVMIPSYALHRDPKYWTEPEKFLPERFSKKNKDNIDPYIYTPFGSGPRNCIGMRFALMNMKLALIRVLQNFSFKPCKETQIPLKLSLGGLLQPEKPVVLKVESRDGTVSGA
Chain of Glyceraldehyde-3-phosphate dehydrogenase (Homo sapiens) (P04406 whole entry, looked up): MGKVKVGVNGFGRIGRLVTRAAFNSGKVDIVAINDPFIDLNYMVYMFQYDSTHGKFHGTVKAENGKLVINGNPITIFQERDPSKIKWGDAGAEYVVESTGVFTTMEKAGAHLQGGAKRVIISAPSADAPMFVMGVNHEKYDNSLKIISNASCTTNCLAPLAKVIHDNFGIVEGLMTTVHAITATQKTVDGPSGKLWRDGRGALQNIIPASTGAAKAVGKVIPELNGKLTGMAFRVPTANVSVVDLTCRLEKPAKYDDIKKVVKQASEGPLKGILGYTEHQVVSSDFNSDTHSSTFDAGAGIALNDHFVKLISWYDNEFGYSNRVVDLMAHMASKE

S=C(S)NCCNC(=S)S.[Mn+2].[S-]C([S-])=NCCN=C([S-])[S-].[Zn+2]
inactive: [1] | [2] | [4] | [6] | [7] | [8]
active: [3] 1.06 µM | [5] 0.252 µM | [9] 1.19 µM

OB(O)O
not listed: [8] | [9] | [16] | [17] | [18]
inactive: all other assays above

CCCCCOC(=O)COc1cc(N2C(=O)C3=C(CCCC3)C2=O)c(F)cc1Cl
active: [2] 4.01 µM
not listed: [15]
inactive: all other assays above

CCOC(=O)C(C)Oc1ccc(Oc2nc3ccc(Cl)cc3o2)cc1 (centres undefined)
not listed: [7] | [8] | [9] | [11] | [12] | [16]
inactive: all other assays above

CCNc1nc(N)nc(Cl)n1
active: [13] 3.97 µM
not listed: [2] | [12] | [14] | [15]
inactive: all other assays above

COc1nc(C)nc(NC(=O)NS(=O)(=O)c2ccccc2OCCCl)n1
inactive: [1] | [17] | [10] | [6] | [18] | [14] | [15]
active: [2] 6.77 µM

CC(C)(C)[C@@H](O)[C@@H](Cc1ccc(Cl)cc1)n1cncn1
active: [2] 2.66 µM | [13] 3.97 µM | [5] 3.97 µM | [8] 88.7 µM
not listed: [6] | [11] | [12] | [16] | [17]
inactive: all other assays above

CCCCCCC(C)OC(=O)COc1nc(F)c(Cl)c(N)c1Cl (centres undefined)
not listed: [5] | [7] | [8] | [9] | [11]
inactive: all other assays above
